High-throughput results (PubChem BioAssay)
This is a sample that favours compounds with a hit; in the whole collection about 7.5% have one here.
Vaccinia mCherry = qHTS for Stage-Specific Inhibitors of Vaccinia Orthopoxvirus: mCherry Reporter Primary qHTS | 310,000 tested, 0.63% active | Vaccinia virus mCherry reporter infection, fluorescence | Potency, µM (top dose mostly 36.5 µM), hits mostly inhibitors; calls by dose curve; tested in A549 cells; note: nearly all actives have a fitted effect of over 35% in size
FBPA Giardia inh = qHTS Assay for Inhibitors of Fructose-1,6-bisphosphate Aldolase from Giardia Lamblia | A8B2U2 | purified Giardia FBPA | Potency, µM (doses to about 59.6 µM), hits mostly inhibitors | 290,000 tested, 0.71% active | AID 2451, 2010; note: nearly all actives have a fitted effect of over 55% in size
Target sequence (A8B2U2 whole entry, looked up): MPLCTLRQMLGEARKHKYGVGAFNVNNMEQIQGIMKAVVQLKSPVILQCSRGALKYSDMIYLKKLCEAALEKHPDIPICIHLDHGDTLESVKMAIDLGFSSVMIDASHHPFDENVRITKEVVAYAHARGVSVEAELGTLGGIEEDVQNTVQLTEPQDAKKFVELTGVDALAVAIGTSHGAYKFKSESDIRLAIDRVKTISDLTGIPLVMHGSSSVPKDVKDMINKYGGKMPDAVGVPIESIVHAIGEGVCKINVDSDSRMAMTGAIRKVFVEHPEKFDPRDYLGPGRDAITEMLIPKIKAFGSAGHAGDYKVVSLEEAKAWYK
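40 nM FBPA preincubated 10 min at RT with compound (up to 57.5 uM final), then substrate plus GAPDH/TPI/NAD/arsenate coupling and diaphorase/resazurin added. Fluorescence read after 20 min at RT, 525/598 nm.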
HCMV antiviral = qHTS Assay for inhibitors of the human cytomegalovirus (HCMV). 410,000 tested, 4.5% active. HFF cells, HCMV-luciferase reporter, 72 h; hits give low values. activity change, negative = inhibition, % at 57.5 µM; in the data active = activity change below about -60%; inconclusive = no clear call, values can overlap the other calls; inactive = above about -39%
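Cell-based, HFFs, 1000 cells/well, 16 h 37C; cpds in DMSO + HCMV-luc, MOI 1 PFU/cell; 72 h 37C; OneGlo luminescence after 5 min RT; norm. to buffer vs Salinomycin 10uM.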
VACV Venus inh = qHTS for Stage-Specific Inhibitors of Vaccinia Orthopoxvirus: Venus Reporter Primary qHTS; Vaccinia virus Venus reporter expression, fluorescence; Potency, µM (doses to about 36.5 µM), actives largely listed as inhibitors; 330,000 tested, 0.46% active; AID 720580, 2013; calls by dose curve; tested in A549 cells; note: nearly all actives have a fitted effect of over 30% in size
FMDV antiviral = High Throughput Screening for Foot and Mouth Disease Virus Antivirals | FMDV antiviral cell-based qHTS | AID 1159524, 2015 | 410,000 tested, 1.2% active | Potency, µM (highest dose often 57.9 µM), most hits filed as inhibitors; calls by dose curve; tested in HEK293T cells; note: read-out not given here; nearly all actives have a fitted effect of over 45% in size
HCV inhibitor = qHTS Assay for Inhibitors of Hepatitis C Virus (HCV). Potency, µM (doses to about 41.8 µM), hits mostly inhibitors. Huh7.5.1 HCVcc-Cre infection, luciferase reporter, 44 h. 340,000 tested, 3.4% active
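Seed cells (1,000/well) for 4 h; treat with compound and infect with HCVcc-Cre, moi about 0.5. Incubate 44 h, then detect luciferase activity.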
Large screens that a line does not name were inactive; ! = repeats disagree. Unless noted, calls come from the whole dose curve; as a rule, active = well fitted curve in the direction sought with a large enough effect; inconclusive = small, poorly fitted or top-dose-only effect, or another doubt; inactive = no such curve, though single readings can be large; an effect the other way counts as inactive or inconclusive.

CC(C)N(C(=O)[C@H]1C[C@H](CC(=O)NCCC2=CCCCC2)C(=O)N2CCc3c([nH]c4cc(-c5ccco5)ccc34)[C@]12C)C(C)C	Vaccinia mCherry 10µM, VACV Venus inh 11µM (no result: FBPA Giardia inh)
COc1ccc(NC(=O)/C(C#N)=C/c2cc(C)n(-c3ccc(F)cc3)c2C)cc1	none (no result: FBPA Giardia inh, HCV inhibitor)
NC(=O)C1CCN(CC(O)COc2ccc(-c3ccccc3)cc2)CC1 (stereo not drawn)	HCV inhibitor 10µM
Cc1ccc(OCC(=O)NNC(=O)CCC(=O)NCc2ccccc2)cc1	none (no result: Vaccinia mCherry, VACV Venus inh)
COc1ccc(N(Cc2nc3cc(C)c(C)cc3[nH]2)Cc2nc3cc(C)c(C)cc3[nH]2)cc1	none (no result: Vaccinia mCherry, FBPA Giardia inh, VACV Venus inh, FMDV antiviral, HCV inhibitor)
Cc1ccc(C(c2ccc(C)c(C)c2)C(O)C2OC(=O)C(O)C2O)cc1C (stereo not drawn)	none (no result: FBPA Giardia inh)
Cn1c(C(=O)N2CCCC(C(=O)NCCCSC3CCCCC3)C2)cc2sccc21 (stereo not drawn)	HCMV antiviral -61, VACV Venus inh inconclusive, FMDV antiviral inconclusive, HCV inhibitor inconclusive
Cc1cccn2cc(-c3cccc(NS(=O)(=O)c4ccc(Cl)c(Cl)c4)c3)nc12	HCMV antiviral -91 (no result: FBPA Giardia inh, HCV inhibitor)
O=C(Cc1ccccc1)NNc1c2ccccc2nc2ccccc12	HCMV antiviral -67, HCV inhibitor inconclusive
C=CC[C@@H](CC(=O)N(CCO)Cc1ccccc1)C(=O)NC[C@H](OC(=O)[C@@H](CC=C)Cc1ccc(F)cc1)c1ccccc1	VACV Venus inh inconclusive, FMDV antiviral 14µM, HCV inhibitor inconclusive (no result: FBPA Giardia inh)
CC1CC(C)C[N+](=C2C=C(N3CCCC3)CC(C)(C)C2)C1 (stereo not drawn)	HCMV antiviral -102, FMDV antiviral inconclusive, HCV inhibitor 3.5µM (no result: Vaccinia mCherry, VACV Venus inh)
Cc1cccc(C)c1NC(=O)CN(C)C(=O)c1cccc(S(=O)(=O)N2CCN(c3ccccc3)CC2)c1	none (no result: HCV inhibitor)
CCOC(=O)C1CCN(Cc2cccc(OCc3ccccc3)c2)CC1	none (no result: Vaccinia mCherry, VACV Venus inh)
CC(C)(C)C(=O)Nc1cc(-c2cccc(Br)c2)nn1-c1ccccc1	FMDV antiviral inconclusive (no result: FBPA Giardia inh, HCV inhibitor)
CCOC(=O)c1c(NC(=O)COC(=O)CC(NC(C)=O)c2ccccc2)sc(C(=O)NC)c1C (stereo not drawn)	HCV inhibitor 10µM (no result: FBPA Giardia inh)
O=C(c1cccc(S(=O)(=O)N2CCCC2)c1)c1cccc(S(=O)(=O)N2CCCC2)c1	HCMV antiviral -74, FMDV antiviral inconclusive, HCV inhibitor inconclusive (no result: Vaccinia mCherry)
CCS(=O)(=O)Nc1ccc(C2=NN(C(=O)c3ccco3)C(c3ccc(Cl)o3)C2)cc1 (stereo not drawn)	Vaccinia mCherry inconclusive, VACV Venus inh inconclusive, FMDV antiviral 28µM, HCV inhibitor 22µM (no result: FBPA Giardia inh)
COc1cc(CNCCN2CCOCC2)ccc1OCc1cccc(Cl)c1	HCV inhibitor 8.9µM (no result: Vaccinia mCherry)
C=CC[C@H](CC(=O)N(CCO)Cc1ccccc1)C(=O)N[C@@H](COC(=O)[C@H](CC=C)CC(=O)OC(C)(C)C)Cc1c[nH]c2ccccc12	Vaccinia mCherry inconclusive, VACV Venus inh inconclusive, FMDV antiviral inconclusive, HCV inhibitor inconclusive (no result: FBPA Giardia inh)
O=C(c1ccc(Br)cc1)N(Cc1nc2ccccc2c(=O)[nH]1)C1CCCC1	HCMV antiviral -62, HCV inhibitor inconclusive
COc1ccccc1OCCCCN1CCN(C(c2ccccc2)c2ccccc2)CC1	Vaccinia mCherry inconclusive, HCMV antiviral inconclusive, VACV Venus inh inconclusive, HCV inhibitor 11µM
CCc1cc(CNC(=O)C2CCC(=O)N(CCc3cccc(F)c3)C2)on1 (stereo not drawn)	none
Cc1ccc(C)n1C1C(=O)N(Cc2ccc(C(F)(F)F)cc2)c2ccc(F)cc21 (stereo not drawn)	none (no result: Vaccinia mCherry, FBPA Giardia inh, VACV Venus inh, FMDV antiviral, HCV inhibitor)
COCCN=c1scc(-c2ccco2)n1/N=C/c1ccc(O)c(O)c1O	FBPA Giardia inh 18µM
Cc1cccc(C(=O)N(Cc2nc3ccccc3c(=O)[nH]2)C2CCCCC2)c1	HCMV antiviral -79
CCC(=O)N1N=C(c2ccc(C)cc2)CC1c1ccco1 (stereo not drawn)	none (no result: Vaccinia mCherry, VACV Venus inh)
COC1=C(c2ccccc2)C(=O)c2ccccc2C1=O	FBPA Giardia inh inconclusive, FMDV antiviral inconclusive, HCV inhibitor inconclusive
Cc1ccc(S(=O)(=O)NCC(c2ccco2)N2CCc3ccccc3C2)cc1 (stereo not drawn)	none (no result: FBPA Giardia inh)
O=C1c2ccccc2C(=O)c2[nH]c(=O)[nH]c21	Vaccinia mCherry 1.3µM, FBPA Giardia inh inconclusive, HCMV antiviral -99, VACV Venus inh 2.8µM, HCV inhibitor 6.3µM
CCc1ccc(-n2nc3ccc(NC(=O)c4cc(Cl)c(OC)c(Cl)c4)cc3n2)cc1	none (no result: FBPA Giardia inh, HCV inhibitor)
COc1cccc(C(NC(C)=O)c2nc(-c3cccc(C(C)C)c3)cs2)c1 (stereo not drawn)	none (no result: FBPA Giardia inh, HCV inhibitor)
O=C(O)CCCN1C(=O)/C(=C/c2ccc(-c3nc4ccccc4s3)o2)SC1=S	none
Cn1ccc2cc(-c3ccc4ncnc(NCc5cccs5)c4c3)ccc21	HCMV antiviral -72, FMDV antiviral inconclusive (no result: Vaccinia mCherry, FBPA Giardia inh, VACV Venus inh, HCV inhibitor)
Cc1ccsc1C1Cc2c(C(=O)NCc3cccnc3)c(=O)cc(C)n2-c2ccccc2S1 (stereo not drawn)	none (no result: FBPA Giardia inh, HCMV antiviral, HCV inhibitor)
CCN(C)C(=O)C1=CN2CCN(Cc3ccccc3C(F)(F)F)C(=O)N=C2O1	none (no result: Vaccinia mCherry, FBPA Giardia inh, VACV Venus inh, FMDV antiviral, HCV inhibitor)
CCOC(=O)c1ccc(NC(=O)c2cccc3c(=O)c4c([nH]c23)CCCC4)cc1	none (no result: FBPA Giardia inh, HCV inhibitor)
O=C(Nc1ccc(F)cc1)Nc1cc(OCC(F)(F)F)cc(OCC(F)(F)F)c1	Vaccinia mCherry 10µM, HCMV antiviral -101, VACV Venus inh inconclusive, HCV inhibitor inconclusive
CCN(CC)CCNC(=O)C1CCN(S(=O)(=O)c2c(C)noc2/C=C/c2ccccc2F)CC1	HCMV antiviral -78!, HCV inhibitor 5.6µM (no result: FBPA Giardia inh)
CC(Sc1nnc(-c2ccco2)n1N)C(=O)NCc1ccc2c(c1)OCO2 (stereo not drawn)	none (no result: FBPA Giardia inh)
Cc1ccc(NC(=O)CSc2nc(C)c(Cc3ccccc3)c(=O)[nH]2)cc1	HCMV antiviral -64!
CC[C@@]1(O)C(=O)OCc2c1cc1n(c2=O)Cc2cc3c(NC(=O)CN)cccc3nc2-1	Vaccinia mCherry inconclusive, FBPA Giardia inh inconclusive, HCMV antiviral -98, VACV Venus inh inconclusive
Cn1c(C(=O)N2CCCC(C(=O)NCc3cccs3)C2)cc2sccc21 (stereo not drawn)	none (no result: FMDV antiviral)
CCc1ccccc1NC(=O)Nc1ccc2c(c1)N(CC)C(=O)c1ccccc1S2	Vaccinia mCherry inconclusive, HCMV antiviral -84, VACV Venus inh inconclusive (no result: FBPA Giardia inh, HCV inhibitor)
COc1cc(/C=C2/SC(=O)NC2=O)ccc1Oc1ccc([N+](=O)[O-])cc1[N+](=O)[O-]	Vaccinia mCherry inconclusive, FMDV antiviral inconclusive
CC1CN(S(=O)(=O)c2cccc(-c3cn4ccccc4n3)c2)CC(C)O1 (stereo not drawn)	Vaccinia mCherry inconclusive, HCMV antiviral -86, HCV inhibitor inconclusive (no result: FMDV antiviral)
O=C1c2ccccc2C(=O)c2ccccc21	none (no result: HCMV antiviral, HCV inhibitor)
OC(COc1ccc2cc(Br)ccc2c1)CN1CCCC1 (stereo not drawn)	HCV inhibitor 4.5µM (no result: Vaccinia mCherry, VACV Venus inh)
COc1ccc(C)cc1N/C(N)=N/c1nc(C)cc(C)n1	Vaccinia mCherry inconclusive, HCMV antiviral inconclusive, HCV inhibitor inconclusive
